Measured values as given in PubChem BioAssay AID1159580 (chemical genetic matrix, 2015).
The campaign covered roughly 5,500 compounds. About 2,000 (36%) were called active. Another 18% or so got no clear call; they are omitted. No stated cut-off is given here; in the data, active means normalized growth mostly below about 0.91 (no sharp cut-off); inconclusive means no clear call, values can overlap the other calls; inactive means mostly above about 0.92. The list shows a part of the results.

Test: chemical genetic growth profiling, strain panel (AID 1159580);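 further: tested at 20 µM; growth read once vehicle control cultures reached saturation at 30 °C; 1 = growth at the plate median or of vehicle wells; lower values mean less growth of the strain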
Settings: growth OD

Measured: normalized growth

CCC(C)C(=O)OC1CC2(C)C(c3ccoc3)OC(=O)CC23OC2(C)OC34C(OC(=O)C(C)C)C3(O)C(OC(=O)C5(C)OC5C)C5(C)CC3(O)C(C)(C5C(=O)OC)C14O2 (stereo unspecified)
inactive: S. cerevisiae deletion strains, locus YAL013W, strain DEP1, hits give low values 1.02 | S. cerevisiae deletion strains, locus YBR021W, strain FUR4, hits give low values 1.01 | S. cerevisiae deletion strains, locus YBR229C, strain ROT2, hits give low values 1 | S. cerevisiae deletion strains, locus YCL029C, strain bik1, hits give low values 1.04 | S. cerevisiae deletion strains, locus YDL035C, strain GPR1, hits give low values 0.993 | S. cerevisiae deletion strains, locus YDL074C, strain BRE1, hits give low values 1.01 | S. cerevisiae deletion strains, locus YDL101C, strain DUN1, hits give low values 1.02 | S. cerevisiae deletion strains, locus YDL134C, strain PPH21, hits give low values 1.01 | S. cerevisiae deletion strains, locus YDL185W, strain tfp1, hits give low values 1.03 | S. cerevisiae deletion strains, locus YDL192W, strain arf1, hits give low values 1.01 | S. cerevisiae deletion strains, locus YDR101C, strain arx1, hits give low values 1.02 | S. cerevisiae deletion strains, locus YDR150W, strain NUM1, hits give low values 1.02 | S. cerevisiae deletion strains, locus YDR162C, strain NBP2, hits give low values 0.996 | S. cerevisiae deletion strains, locus YDR318W, strain mcm21, hits give low values 1.03 | S. cerevisiae deletion strains, locus YDR388W, hits give low values 1.02 | S. cerevisiae deletion strains, locus YDR502C, strain sam2, hits give low values 1.03 | S. cerevisiae deletion strains, locus YEL061C, strain CIN8, hits give low values 1.01 | S. cerevisiae deletion strains, locus YER110C, hits give low values 1.02 | S. cerevisiae deletion strains, locus YER155C, strain BEM2, hits give low values 1.02 | S. cerevisiae deletion strains, locus YER167W, strain BCK2, hits give low values 1.02 | S. cerevisiae deletion strains, locus YGL078C, strain dbp3, hits give low values 1.02 | S. cerevisiae deletion strains, locus YGL086W, strain mad1, hits give low values 1 | S. cerevisiae deletion strains, locus YGL248W, strain PDE1, hits give low values 1.01 | S. cerevisiae deletion strains, locus YGR078C, strain PAC10, hits give low values 1.02 | S. cerevisiae deletion strains, locus YGR135W, strain pre9, hits give low values 1.03 | S. cerevisiae deletion strains, locus YGR229C, strain SMI1, hits give low values 1.03 | S. cerevisiae deletion strains, locus YGR252W, strain gcn5, hits give low values 0.977 | S. cerevisiae deletion strains, locus YHR030C, strain SLT2, hits give low values 1.02 | S. cerevisiae deletion strains, locus YHR079C, strain IRE1 (second series), hits give low values 1.02 | S. cerevisiae deletion strains, locus YHR094C, strain hxt1, hits give low values 1.01 | S. cerevisiae deletion strains, locus YHR129C, strain ARP1, hits give low values 1.01 | S. cerevisiae deletion strains, locus YHR200W, strain rpn10, hits give low values 1.04 | S. cerevisiae deletion strains, locus YIL066C, strain RNR3, hits give low values 1.02 | S. cerevisiae deletion strains, locus YIL073C, strain SPO22, hits give low values 1 | S. cerevisiae deletion strains, locus YIL125W, strain kgd1, hits give low values 1.01 | S. cerevisiae deletion strains, locus YIR030C, strain dcg1, hits give low values 1.02 | S. cerevisiae deletion strains, locus YJL095W, strain BCK1, hits give low values 1.04 | S. cerevisiae deletion strains, locus YJL134W, strain LCB3, hits give low values 1.01 | S. cerevisiae deletion strains, locus YJL168C, strain set2, hits give low values 1.02 | S. cerevisiae deletion strains, locus YJL187C, strain SWE1 (second series), hits give low values 1.03 | S. cerevisiae deletion strains, locus YJR043C, strain POL32, hits give low values 1.04 | S. cerevisiae deletion strains, locus YJR075W, strain HOC1, hits give low values 1.03 | S. cerevisiae deletion strains, locus YKL009W, strain mrt4, hits give low values 0.994 | S. cerevisiae deletion strains, locus YKL068W, hits give low values 1.01 | S. cerevisiae deletion strains, locus YKL085W, strain MDH1 (second series), hits give low values 1.01 | S. cerevisiae deletion strains, locus YKL085W, strain MDH1, hits give low values 1.01 | S. cerevisiae deletion strains, locus YKL190W, strain CNB1, hits give low values 1 | S. cerevisiae deletion strains, locus YKR001C, strain vps1, hits give low values 1.01 | S. cerevisiae deletion strains, locus YLR039C, strain RIC1, hits give low values 0.862 | S. cerevisiae deletion strains, locus YLR058C, strain SHM2, hits give low values 0.999 | S. cerevisiae deletion strains, locus YLR102C, strain apc9, hits give low values 1.01 | S. cerevisiae deletion strains, locus YLR262C, strain YPT6, hits give low values 0.77 | S. cerevisiae deletion strains, locus YLR268W, strain sec22, hits give low values 1.05 | S. cerevisiae deletion strains, locus YLR330W, strain CHS5, hits give low values 1.08 | S. cerevisiae deletion strains, locus YLR342W, strain FKS1 (second series), hits give low values 1.01 | S. cerevisiae deletion strains, locus YLR371W, strain rom2, hits give low values 1.03 | S. cerevisiae deletion strains, locus YLR418C, strain cdc73, hits give low values 0.985 | S. cerevisiae deletion strains, locus YML016C, strain PPZ1, hits give low values 1 | S. cerevisiae deletion strains, locus YML032C, strain rad52, hits give low values 1.03 | S. cerevisiae deletion strains, locus YML124C, strain tub3, hits give low values 1.01 | S. cerevisiae deletion strains, locus YMR078C, strain ctf18, hits give low values 1.03 | S. cerevisiae deletion strains, locus YMR223W, strain ubp8, hits give low values 0.999 | S. cerevisiae deletion strains, locus YMR263W, strain SAP30, hits give low values 1.04 | S. cerevisiae deletion strains, locus YMR307W, strain GAS1, hits give low values 0.923 | S. cerevisiae deletion strains, locus YNL067W, strain RPL9B, hits give low values 1.03 | S. cerevisiae deletion strains, locus YNL128W, strain TEP1, hits give low values 1.01 | S. cerevisiae deletion strains, locus YNL153C, strain GIM3, hits give low values 1.03 | S. cerevisiae deletion strains, locus YNL233W, strain BNI4, hits give low values 1.01 | S. cerevisiae deletion strains, locus YNL250W, strain rad50, hits give low values 1.02 | S. cerevisiae deletion strains, locus YNL271C, strain bni1, hits give low values 1.03 | S. cerevisiae deletion strains, locus YNL298W, strain CLA4, hits give low values 1.03 | S. cerevisiae deletion strains, locus YNL307C, strain MCK1, hits give low values 1.03 | S. cerevisiae deletion strains, locus YNL322C, strain KRE1, hits give low values 1.02 | S. cerevisiae deletion strains, locus YNR052C, strain pop2, hits give low values 1.02 | S. cerevisiae deletion strains, locus YOL006C, strain TOP1, hits give low values 0.923 | S. cerevisiae deletion strains, locus YOL012C, strain htz1 1.81 | S. cerevisiae deletion strains, locus YOL147C, strain pex11, hits give low values 1.03 | S. cerevisiae deletion strains, locus YOR061W, strain CKA2, hits give low values 0.991 | S. cerevisiae deletion strains, locus YOR069W, strain VPS5, hits give low values 1.01 | S. cerevisiae deletion strains, locus YOR136W, strain idh2, hits give low values 1.01 | S. cerevisiae deletion strains, locus YOR144C, strain elg1, hits give low values 1.01 | S. cerevisiae deletion strains, locus YOR184W, strain ser1, hits give low values 1.04 | S. cerevisiae deletion strains, locus YOR316C, strain cot1, hits give low values 1.02 | S. cerevisiae deletion strains, locus YPL055C, strain LGE1, hits give low values 1.05 | S. cerevisiae deletion strains, locus YPL241C, strain CIN2, hits give low values 1.01 | S. cerevisiae deletion strains, locus YPR119W, strain clb2, hits give low values 1.01 | S. cerevisiae deletion strains, locus YPR141C, strain kar3, hits give low values 1.03 | S. cerevisiae deletion strains, locus YPR163C, strain tif3, hits give low values 1.02 | S. cerevisiae deletion strains, locus YPR167C, strain met16, hits give low values 1.02 | S. cerevisiae deletion strains, strain wtn01, hits give low values 1.03 | S. cerevisiae strains, strain wild type, hits give low values 1
